# Results taken from PMC7819943, “Rice protein-binding microarrays: a tool to detect cis-acting elements near promoter regions in rice”.
# Whole data set: some 35,000 sequences, median “fluorescence intensity (a.u.)” near 10,000, cut for the highest 2% near 52,000. Shown is part of a subset that was picked to be rich in the highest values.
# Target: T1, OsWOX13 (Oryza sativa, UniProt Q5QMM3 1-267)
# T1 sequence: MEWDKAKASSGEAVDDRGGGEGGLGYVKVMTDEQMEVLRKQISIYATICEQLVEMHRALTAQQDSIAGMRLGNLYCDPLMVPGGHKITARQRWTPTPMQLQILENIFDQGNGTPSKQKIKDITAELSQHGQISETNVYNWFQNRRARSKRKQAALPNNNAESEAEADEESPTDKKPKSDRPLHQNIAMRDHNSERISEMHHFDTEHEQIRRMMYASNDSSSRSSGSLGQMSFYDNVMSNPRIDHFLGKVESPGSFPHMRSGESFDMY
# Test: protein-binding microarray (RPBM); PBS, 2% BSA, 51.3 ng/ul salmon testes DNA, 50 uM zinc acetate, 200 nM TF, 25 C, 1 h; high values mean tight binding
# Settings: protein: recombinant; tags: N-terminal polyhistidine and DsRed monomer fusion (pET32a); label: CyDye5-dUTP incorporated in the synthesized complementary strand; 3' TTTTT single-stranded linker to array surface; dsDNA, one strand shown
# Summary of the method: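 The binding signal is fluorescence intensity per array feature (arbitrary units). Readings came from an Axon 4000B scanner after a washed, 2% BSA-blocked, double-stranded custom Agilent array had been incubated for 1 h at 25 °C with 200 nM protein and 50 µM zinc acetate. The protein was a Ni–NTA-purified transcription factor fused N-terminally to polyhistidine and DsRed, expressed in E. coli BL21-CodonPlus.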
row,Sequence,binding signal
1,TCAGACAAATTAAGTTTTAGCTTAGCTTATCACTTAACGGCGGAGTCACCTAGTGCAG,7680 fluorescence intensity (a.u.)
2,CAGAATTTACAAAATGGATTGACCAAAAGCCTAATTAATTCGGAGTCACCTAGTGCAG,7770 fluorescence intensity (a.u.)
3,TTTAGATTGCTAAACACACATGTATATATAAGTTTTATTTCGGAGTCACCTAGTGCAG,5900 fluorescence intensity (a.u.)
4,TTCGTTCATCATCAATCAAAACATGGGACTATAAGGATTTCGGAGTCACCTAGTGCAG,7300 fluorescence intensity (a.u.)
5,TAGAATAAATTGATTTAATTAAATGTAACATTAAATATATCGGAGTCACCTAGTGCAG,10100 fluorescence intensity (a.u.)
6,TAATAATTAGTGATTAATTATCCTGACCATTGATTCAACACGGAGTCACCTAGTGCAG,48300 fluorescence intensity (a.u.)
7,TCCACTAATATTAACCAATAGACAGATATACTATCACAGTCGGAGTCACCTAGTGCAG,10800 fluorescence intensity (a.u.)
8,GACTTGATTTACAGATTTATTGACAGAGTTTTGCTAAGCTCGGAGTCACCTAGTGCAG,56600 fluorescence intensity (a.u.)
9,CGTCTGGGGTTTGATTGGGATTGAGGCGAATTCGGGCGGTCGGAGTCACCTAGTGCAG,34000 fluorescence intensity (a.u.)
10,CATGGATAATTTGTTTTGGAGTGACACACTGACACTGATGCGGAGTCACCTAGTGCAG,9780 fluorescence intensity (a.u.)
11,CCTAATAATTAATTAATGATGCACGAGGGATTATCCAACTCGGAGTCACCTAGTGCAG,53200 fluorescence intensity (a.u.)
12,ATATTTAATTATTATTTTAATAAAACTAATTTGGTAATGTCGGAGTCACCTAGTGCAG,25700 fluorescence intensity (a.u.)
13,CCACGCCAATTAGCATCCCACGTTTCGCCTTTGATTGTGGCGGAGTCACCTAGTGCAG,10600 fluorescence intensity (a.u.)
14,TTTTATATTTTAATTAATTACATAATGTAAATATTTCTCACGGAGTCACCTAGTGCAG,17100 fluorescence intensity (a.u.)
15,GTCTTAATTATATTTGATAATCAACTTTATCCTTGGTTTGCGGAGTCACCTAGTGCAG,50800 fluorescence intensity (a.u.)
16,GTTTCTAATTAACTAAATTAATTAATTAGCATGATTGGTCCGGAGTCACCTAGTGCAG,64700 fluorescence intensity (a.u.)
17,GACCAACGGTGATTATTAACATGATCTATATCTATCTATCCGGAGTCACCTAGTGCAG,5820 fluorescence intensity (a.u.)
18,AAAAGCAGGTTTACTTACGCCTCATGTTCTCACACTAATTCGGAGTCACCTAGTGCAG,24400 fluorescence intensity (a.u.)
19,CCCGTACGTGTTACCTAATCATGATGGGATGCCATAATACCGGAGTCACCTAGTGCAG,3570 fluorescence intensity (a.u.)
20,GTCAACTGGAAATTGAAATTCAGCCAAAATTAGTGATCAGCGGAGTCACCTAGTGCAG,4850 fluorescence intensity (a.u.)
21,GTTTAGCAAATCCAGCACCCATTATACAGACTTTCTATGCCGGAGTCACCTAGTGCAG,65500 fluorescence intensity (a.u.)
22,CTAAATTGATTATACATGATTTAGAGTTAGTAGTTAGCTACGGAGTCACCTAGTGCAG,59600 fluorescence intensity (a.u.)

row,Sequence,binding signal
1,ATGTTCCTATCAGTTGCTAATTATTAGTGTGACATCAATCCGGAGTCACCTAGTGCAG,16300 fluorescence intensity (a.u.)
2,TTCGATTTAACTGTTCTATTACTGAGGTACTCTTCGATTTCGGAGTCACCTAGTGCAG,6940 fluorescence intensity (a.u.)
3,AATGATCTGATGGATGTTCTCTCACGTTCAAATCAGAGGCCGGAGTCACCTAGTGCAG,8430 fluorescence intensity (a.u.)
4,GTTAGATTAGATTGGTACCTCATGTTACCTCGTACCTCATCGGAGTCACCTAGTGCAG,55700 fluorescence intensity (a.u.)
5,TTTGATTAATTCAGTGCTTCCTTCCCGTTACATTACACTGCGGAGTCACCTAGTGCAG,54000 fluorescence intensity (a.u.)
6,TATATATATATAATTATGCATCCTGGTTAGCAATTAATGTCGGAGTCACCTAGTGCAG,3400 fluorescence intensity (a.u.)
7,GGAAGAATTGATTGATTAAAGATATATATCGAATATCTGCCGGAGTCACCTAGTGCAG,40400 fluorescence intensity (a.u.)
8,CCTAATTAATCCATGATTAGTCATAAGTGTTACAATAATCCGGAGTCACCTAGTGCAG,55500 fluorescence intensity (a.u.)
9,TTATGATTTCAAGGTTAATGCTGCAGTTTCAAACAAGTTACGGAGTCACCTAGTGCAG,3480 fluorescence intensity (a.u.)
10,TGTAATCTATCAAGAATCCATTACTGAGACACAAATGCATCGGAGTCACCTAGTGCAG,4280 fluorescence intensity (a.u.)
11,GATAATTTGGTCATTGCTAAAATATTTGGGAAAAGTTAGCCGGAGTCACCTAGTGCAG,23700 fluorescence intensity (a.u.)
12,TGGCCTTGATTTGCTTCCTGAATGTGCCTGCTTCCTTACACGGAGTCACCTAGTGCAG,18100 fluorescence intensity (a.u.)
13,ACAATTTGATTGCTTCCTTTCAACATTGTGGTTGGTGATCCGGAGTCACCTAGTGCAG,30500 fluorescence intensity (a.u.)
14,GCTTAATTGAAGGAGCCATGGCAGCTGTCCTCTCCCGCCGCGGAGTCACCTAGTGCAG,53200 fluorescence intensity (a.u.)
15,CATTTGATTTTCGGTCTGATTTTGTTATTTCACTGGCAATCGGAGTCACCTAGTGCAG,24300 fluorescence intensity (a.u.)
16,TAAAATTATCAAAATATTATATTATACACATAAGATTGTACGGAGTCACCTAGTGCAG,5140 fluorescence intensity (a.u.)
17,AAGGATTAGATATGATTCAATCTTTTGGTTCAAAGTTCTTCGGAGTCACCTAGTGCAG,6590 fluorescence intensity (a.u.)
18,CATCATGATTTGATGATGGATTAATTATGCTTAATAAATTCGGAGTCACCTAGTGCAG,55300 fluorescence intensity (a.u.)
19,ACTAATTACACAGAATGCATGTAAATTACGAGACGAATCTCGGAGTCACCTAGTGCAG,31200 fluorescence intensity (a.u.)
20,CACCAATTTGATTGTTTTATTATTTTAAATCTTCAGTACTCGGAGTCACCTAGTGCAG,14200 fluorescence intensity (a.u.)
21,TTACTTAATTACTATAGATAATTAGTTGATTAGTGTTACTCGGAGTCACCTAGTGCAG,45000 fluorescence intensity (a.u.)
22,GCTGACTAATTATGTAACAGGGGTCAAACAAGTAGGTGGACGGAGTCACCTAGTGCAG,20400 fluorescence intensity (a.u.)
